In the supplement of paper PMC8975748:
Where a name gives a salt, the structure may show the parent alone. ± gives the standard deviation of the averaged measurements.

Assays:
[1] = tested on: Saccharomyces cerevisiae BY4741 SeMeCo community; assay: mean cell size (pixel area) (pixels); higher = larger cells; conditions: 10 µM; 24 h; SM minimal medium
Outline: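 A four-plasmid fluorescent Saccharomyces cerevisiae BY4741 community was tested; each plasmid complements one auxotrophy and carries a fluorescent marker. An overnight preculture at OD600 = 1.0 was diluted to OD600 = 0.3, and 70 µl was added to 384-well plates acoustically predosed with drug (final 10 µM) in SM medium for 24 h. Cells were fixed with paraformaldehyde and imaged by automated confocal microscopy, with analysis in Harmony. Mean cell pixel area per well is averaged over 3 replicates. Same SeMeCo high-content imaging drug screen: Selleck FDA-approved drugs at 10 µM, 24 h in SM medium, 384-well plates, 3 replicates.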

[2] = tested on: Saccharomyces cerevisiae BY4741 SeMeCo community; assay: z-score of prototroph abundance vs DMSO median; higher = larger share of this subpopulation than in DMSO controls; conditions: 10 µM; 24 h; SM minimal medium; subpopulation (auxotrophy): Prototroph
Outline: (§1)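 A community of Saccharomyces cerevisiae BY4741 was built from four plasmids that each restored one auxotrophy and encoded a distinct fluorescent protein. Pre-grown overnight to OD600 1.0 and diluted to 0.3, it was dispensed at 70 µl into 384-well plates acoustically predosed with library drugs for a final 10 µM, and grown 24 h in minimal SM medium. Cells were then paraformaldehyde-fixed and imaged by automated confocal microscopy. Thresholds and autofluorescence correction came from single-auxotroph fluorescent strains, and each subpopulation's abundance was scored as a z-score relative to the vehicle-well median.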

[3] = tested on: Saccharomyces cerevisiae BY4741 SeMeCo community; assay: z-score of subpopulation abundance vs DMSO median, subpopulation auxotrophic for M; higher = larger share of this subpopulation than in DMSO controls; conditions: 10 µM; 24 h; SM minimal medium; subpopulation (auxotrophy): M
Outline: as §1

[4] = tested on: Saccharomyces cerevisiae BY4741 SeMeCo community; assay: z-score of subpopulation abundance vs DMSO median, subpopulation auxotrophic for L; higher = larger share of this subpopulation than in DMSO controls; conditions: 10 µM; 24 h; SM minimal medium; subpopulation (auxotrophy): L
Outline: as §1

[5] = tested on: Saccharomyces cerevisiae BY4741 SeMeCo community; assay: z-score of subpopulation abundance vs DMSO median, subpopulation auxotrophic for U; higher = larger share of this subpopulation than in DMSO controls; conditions: 10 µM; 24 h; SM minimal medium; subpopulation (auxotrophy): U
Outline: as §1

[6] = tested on: Saccharomyces cerevisiae BY4741 SeMeCo community; assay: z-score of subpopulation abundance vs DMSO median, subpopulation auxotrophic for H; higher = larger share of this subpopulation than in DMSO controls; conditions: 10 µM; 24 h; SM minimal medium; subpopulation (auxotrophy): H
Outline: as §1

[7] = tested on: Saccharomyces cerevisiae BY4741 SeMeCo community; assay: z-score of subpopulation abundance vs DMSO median, subpopulation auxotrophic for LU; higher = larger share of this subpopulation than in DMSO controls; conditions: 10 µM; 24 h; SM minimal medium; subpopulation (auxotrophy): LU
Outline: as §1

[8] = tested on: Saccharomyces cerevisiae BY4741 SeMeCo community; assay: z-score of subpopulation abundance vs DMSO median, subpopulation auxotrophic for LM; higher = larger share of this subpopulation than in DMSO controls; conditions: 10 µM; 24 h; SM minimal medium; subpopulation (auxotrophy): LM
Outline: as §1

[9] = tested on: Saccharomyces cerevisiae BY4741 SeMeCo community; assay: z-score of subpopulation abundance vs DMSO median, subpopulation auxotrophic for HM; higher = larger share of this subpopulation than in DMSO controls; conditions: 10 µM; 24 h; SM minimal medium; subpopulation (auxotrophy): HM
Outline: as §1

[10] = tested on: Saccharomyces cerevisiae BY4741 SeMeCo community; assay: z-score of subpopulation abundance vs DMSO median, subpopulation auxotrophic for HU; higher = larger share of this subpopulation than in DMSO controls; conditions: 10 µM; 24 h; SM minimal medium; subpopulation (auxotrophy): HU
Outline: as §1

[11] = tested on: Saccharomyces cerevisiae BY4741 SeMeCo community; assay: z-score of subpopulation abundance vs DMSO median, subpopulation auxotrophic for UM; higher = larger share of this subpopulation than in DMSO controls; conditions: 10 µM; 24 h; SM minimal medium; subpopulation (auxotrophy): UM
Outline: as §1

[12] = tested on: Saccharomyces cerevisiae BY4741 SeMeCo community; assay: z-score of subpopulation abundance vs DMSO median, subpopulation auxotrophic for HL; higher = larger share of this subpopulation than in DMSO controls; conditions: 10 µM; 24 h; SM minimal medium; subpopulation (auxotrophy): HL
Outline: as §1

[13] = tested on: Saccharomyces cerevisiae BY4741 SeMeCo community; assay: z-score of subpopulation abundance vs DMSO median, subpopulation auxotrophic for HLU; higher = larger share of this subpopulation than in DMSO controls; conditions: 10 µM; 24 h; SM minimal medium; subpopulation (auxotrophy): HLU
Outline: as §1

[14] = tested on: Saccharomyces cerevisiae BY4741 SeMeCo community; assay: z-score of subpopulation abundance vs DMSO median, subpopulation auxotrophic for HUM; higher = larger share of this subpopulation than in DMSO controls; conditions: 10 µM; 24 h; SM minimal medium; subpopulation (auxotrophy): HUM
Outline: as §1

[15] = tested on: Saccharomyces cerevisiae BY4741 SeMeCo community; assay: z-score of subpopulation abundance vs DMSO median, subpopulation auxotrophic for HLUM; higher = larger share of this subpopulation than in DMSO controls; conditions: 10 µM; 24 h; SM minimal medium; subpopulation (auxotrophy): HLUM
Outline: as §1

[16] = tested on: Saccharomyces cerevisiae BY4741 SeMeCo community; assay: z-score of subpopulation abundance vs DMSO median, subpopulation auxotrophic for LUM; higher = larger share of this subpopulation than in DMSO controls; conditions: 10 µM; 24 h; SM minimal medium; subpopulation (auxotrophy): LUM
Outline: as §1

[17] = tested on: Saccharomyces cerevisiae BY4741 SeMeCo community; assay: z-score of subpopulation abundance vs DMSO median, subpopulation auxotrophic for HLM; higher = larger share of this subpopulation than in DMSO controls; conditions: 10 µM; 24 h; SM minimal medium; subpopulation (auxotrophy): HLM
Outline: as §1

Row | Compound | mean cell size [1] | z-score of prototroph abundance [2] | z-score of subpopulation abundance [3] | z-score of subpopulation abundance [4] | z-score of subpopulation abundance [5] | z-score of subpopulation abundance [6] | z-score of subpopulation abundance [7] | z-score of subpopulation abundance [8] | z-score of subpopulation abundance [9] | z-score of subpopulation abundance [10] | z-score of subpopulation abundance [11] | z-score of subpopulation abundance [12] | z-score of subpopulation abundance [13] | z-score of subpopulation abundance [14] | z-score of subpopulation abundance [15] | z-score of subpopulation abundance [16] | z-score of subpopulation abundance [17]
1 | Cc1cc(CC(C)CC(C)(C)C)n(O)c(=O)c1 (stereo not drawn) [Piroctone Olamine] | 12 ± 0.34 | -16.9 | 0.45 | 1.41 | 1.32 | 3.62 | 2.47 | 6.65 | 24 | 31.8 | 6.25 | 14.6 | 20.3 | 30.2 | 16.6 | – | –
2 | Cc1[nH]c(=O)c(C#N)cc1-c1ccncc1 [Milrinone] | 12.4 ± 0.18 | 1 | -0.56 | -0.03 | 0.34 | -0.52 | -0.56 | -0.5 | -0.67 | -0.62 | -0.1 | -0.41 | -0.86 | -1.04 | -1.21 | -0.06 | –
3 | CC(C)C(=O)Oc1ccc(CO)cc1[C@H](CCN(C(C)C)C(C)C)c1ccccc1 [Fesoterodine Fumarate] | – | 0.94 | 0 | -0.39 | 0.1 | -1.08 | -0.25 | -0.9 | -0.41 | -0.72 | -0.82 | -0.27 | -0.16 | – | -1.13 | -0.22 | -1
4 | O=C(c1ccc(F)cc1)C1CCN(CCn2c(=O)[nH]c3ccccc3c2=O)CC1 [Ketanserin] | 12.33 ± 0.039 | 0.15 | 0.03 | -0.47 | 0.03 | -0.82 | -0.66 | 0.46 | -0.51 | -0.13 | – | 0.13 | 0.14 | -0.47 | 0.5 | -0.27 | –
5 | C[C@]12CCC3=C4CCC(=O)C=C4CC[C@H]3[C@@H]1CC[C@@]2(O)CC#N [Dienogest] | 12.4 ± 0.18 | 0.42 | -0.36 | 0.12 | -0.87 | 0.11 | -0.52 | -0.44 | -0.11 | -0.02 | – | 0.26 | -0.53 | -0.51 | -0.14 | 0 | –
6 | COc1c(N2C[C@@H]3CCCN[C@@H]3C2)c(F)cc2c(=O)c(C(=O)O)cn(C3CC3)c12 [Moxifloxacin HCl] | – | -0.74 | 0.89 | 2.07 | -0.98 | 0.53 | -0.22 | – | 0.67 | -0.55 | – | 1.26 | -0.07 | – | 1.08 | 0.77 | 0.72
7 | COc1ccc2c3c1O[C@H]1C[C@@H](O)C=C[C@@]31CCN(C)C2 [Galanthamine] | 12.47 ± 0.052 | -1.09 | 1.21 | 0.78 | -0.51 | 0.83 | 0.29 | 0.45 | 1.76 | 0.48 | 0.1 | 0.83 | 1.67 | 1.27 | 1.34 | 1.02 | –
8 | CC(=O)OCC1=C(C(=O)O)N2C(=O)[C@@H](NC(=O)Cc3cccs3)[C@H]2SC1 [Cephalothin] | 12.7 ± 0.19 | 0.3 | 1.49 | -0.16 | -1.22 | 0.18 | -0.87 | 0.02 | 1.49 | -0.81 | – | -0.42 | -0.21 | -0.69 | -0.41 | -0.19 | –
9 | CC(C)(C)C1CCC(CC2=C(O)c3ccccc3C(=O)C2=O)CC1 (stereo not drawn) [Buparvaquone] | – | -0.85 | 2.2 | 0.5 | -0.95 | -0.05 | 0.03 | 0.78 | 1.55 | -0.75 | 0.54 | -0.13 | 0.03 | – | – | 0.35 | 0.05
10 | CC1(C)S[C@@H]2[C@H](NC(=O)[C@H](C(=O)O)c3ccsc3)C(=O)N2[C@H]1C(=O)O [Ticarcillin sodium] | – | -0.89 | 1.32 | 2.72 | -0.93 | – | 1.74 | 2.06 | 0.42 | -0.4 | -0.45 | 2.48 | 1.46 | – | 1.75 | 1.35 | 1.43
11 | C[C@H]1COc2c(N3CCN(C)CC3)c(F)cc3c(=O)c(C(=O)O)cn1c23 [Levofloxacin] | 12.4 ± 0.19 | – | 0 | -0.45 | -0.46 | -0.42 | -0.77 | -0.53 | -0.49 | -0.62 | – | – | -0.56 | -0.88 | -0.96 | -1.11 | –
12 | CN1CCN(C2=Nc3cc(Cl)ccc3Nc3ccccc32)CC1 [Clozapine] | 12.4 ± 0.21 | – | -0.47 | -0.41 | 0.17 | – | -1.03 | -0.26 | -0.07 | -0.45 | – | 0.94 | -0.01 | 0.23 | -0.29 | 0.32 | –
13 | COC(=O)Nc1nc2cc(C(=O)c3ccccc3)ccc2[nH]1 [Mebendazole] | – | -1.69 | -0.56 | 0.37 | 1.91 | 1.06 | 0.33 | 1.32 | 1.02 | 1.39 | – | 0.26 | -0.05 | – | 1.44 | 0.4 | 1.83
14 | O=c1[nH]c(=O)n([C@H]2C[C@H](O)[C@@H](CO)O2)cc1/C=C/Br [Brivudine] | – | 0.4 | 0.48 | -2.11 | 0.12 | – | -0.22 | -1.47 | – | – | 0.16 | – | -0.95 | – | -1.13 | – | -1.12
15 | c1cnc(N2CCN(Cc3ccc4c(c3)OCO4)CC2)nc1 [Piribedil] | 12.6 ± 0.18 | – | 0.35 | 0.51 | 0.44 | 0.27 | 0.48 | 0.32 | 0.27 | -0.25 | -0.82 | 0.51 | 0.22 | -0.11 | -0.28 | 0.73 | –
